AC50 and activity, negative = inhibition data for 61 molecules are collected here from PubChem BioAssay AID1851 (National Center for Advancing Translational Sciences (NCATS), 2009).

Values joined by “and” are separate entries in the source; they are usually repeats but may differ in a detail not shown here. Equal values may be shown once. Among all 16,000 compounds or so, about 5,800 (36%) were called active. Roughly 23% stayed inconclusive and do not appear here. Calls come from the whole dose curve; as a rule, active = well fitted curve in the direction sought with a large enough effect; inconclusive = small, poorly fitted or top-dose-only effect, or effect the other way; inactive = no such curve, though single readings can be large or run the other way. The list shows a part of the results. A structure can be active in one record and inactive in another.
% is set by controls: 0 for no effect and ±100 for the full control effect.

The target in the experiment is Cytochrome P450 2C19 (Homo sapiens) (UniProt P33261). Nature of the experiment: Cytochrome panel assay with activity outcomes. To be noted: recombinant CYP, pro-luciferin dealkylation, luminescence, p450-cyp2c19; series mostly up to 57.1 µM.
Chain of Cytochrome P450 2C19 (Homo sapiens) (P33261 whole entry, looked up): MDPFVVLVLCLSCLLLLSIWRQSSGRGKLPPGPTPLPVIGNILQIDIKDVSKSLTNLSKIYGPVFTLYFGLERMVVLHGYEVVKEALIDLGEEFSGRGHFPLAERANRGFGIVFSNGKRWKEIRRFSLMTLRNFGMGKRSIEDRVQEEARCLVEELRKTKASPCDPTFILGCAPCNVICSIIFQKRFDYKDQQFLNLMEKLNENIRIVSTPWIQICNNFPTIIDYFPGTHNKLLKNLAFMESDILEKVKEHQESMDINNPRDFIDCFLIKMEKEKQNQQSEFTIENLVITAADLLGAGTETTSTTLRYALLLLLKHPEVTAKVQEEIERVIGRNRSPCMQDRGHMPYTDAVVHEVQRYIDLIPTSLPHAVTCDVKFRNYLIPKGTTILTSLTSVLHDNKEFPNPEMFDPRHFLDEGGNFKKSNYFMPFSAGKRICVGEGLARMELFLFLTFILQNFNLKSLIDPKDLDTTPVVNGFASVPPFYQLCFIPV
As usually defined, the AC50 is the concentration giving half of the maximal activity seen. As for `C1CCc2nnnn2CC1`, the AC50 result is “inactive”. For `NNC(=O)c1ccc(O)cc1`, the AC50 entry was “inactive”. As to `CCC(=O)O[C@@](Cc1ccccc1)(c1ccccc1)[C@@H](C)CN(C)C`, the activity, negative = inhibition is 15.8% [at 25.6 µM] (inactive). With `CC(=O)OCC1=C(C(=O)O)N2C(=O)[C@@H](N)[C@@H]2SC1`, the AC50 entry is “inactive”. On the same count and under the same terms, under `CN1CCN(c2ccc3ccccc3n2)CC1` stands “inactive”. The same measure, in the same setting: under `CNC(C)Cc1ccccc1Sc1ccc(O)cc1` (stereo unspecified) stands 10000 nM (active).

For the molecule `N[C@@H]1C=CC=C(C(=O)O)C1`, the AC50 result is “inactive”.

For the molecule `COc1cc(C(=O)OC2C[C@H]3CC[C@@H](C2)N3C)ccc1O` (stereo partly specified), the AC50 result was “inactive”. Take `CN(C)CC/C=C1\c2ccccc2Sc2ccc(Cl)cc21`: the activity, negative = inhibition was -17.3% [at 11.4 µM] (inactive). `Cc1cc(Cc2cc(C)c(N)cc2N)c(N)cc1N`: the activity, negative = inhibition is -42.7% [at 11.4 µM] (inactive). As for `OC1(c2ccc(Cl)cc2)CCN(Cc2c[nH]c3ccccc23)CC1`, the AC50 result is “inactive”.

For `CNC(=O)OCC[N+](C)(C)C`, the AC50 result was “inactive”. Regarding `COc1ccc2[nH]cc(CCN)c2c1`, the AC50 result is “inactive”. On to `Cc1sc2ccccc2c1CC1=NCCN1`, for which the AC50 result is “inactive”. Same read-out and setting: under `CNC[C@H](O)c1ccc(OC(=O)C(C)(C)C)c(OC(=O)C(C)(C)C)c1` stands “inactive”; under `NC(=O)CN1CCCC1=O`, “inactive”.

With `CCCN1CCC[C@H](c2cccc(O)c2)C1`, the AC50 result was “inactive”. With `CC(=O)Nc1ccccc1C(=O)OCc1ccc(C(=O)c2ccccc2)cc1`, the AC50 is 3550 nM (active). The same measure, in the same setting: under `NNC(N)=O` stands “inactive”.

For `COc1ccc(C(=O)OC2C[C@H]3CC[C@@H](C2)N3C)cc1OC` (stereo partly specified), the AC50 entry was “inactive”. Take `C[N+]1([O-])[C@@H]2CC[C@H]1CC(OC(=O)[C@@H](CO)c1ccccc1)C2` (stereo partly specified): the AC50 entry is “inactive”. The same measure, in the same setting: to `CC[C@@H](CO)NC(=O)[C@H]1C=C2c3cccc4c3c(cn4C)C[C@H]2N(C)C1` belongs 126 nM (active). Same read-out and setting: to `CC(O)(CS(=O)(=O)c1cccc(C(F)(F)F)c1)C(=O)Nc1ccc(C(F)(F)F)cc1` (stereo unspecified) belongs 794 nM (active); to `N[C@@]1(C(=O)O)CC[C@H](C(=O)O)C1`, “inactive”. Still for that read-out and setting: to `CC(=O)OCC1=C(C(=O)[O-])N2C(=O)[C@@H](NC(=O)CCC[C@@H](N)C(=O)[O-])[C@@H]2SC1.[Zn+2]` belongs “inactive”; to `CS(=N)(=O)CC[C@@H](N)C(=O)O` (stereo partly specified), “inactive”; to `CC(O)(CS(=O)(=O)c1ccccc1)C(=O)Nc1cccc(C(F)(F)F)c1` (stereo unspecified), 2240 nM (active). Regarding `O=P(O)(O)c1ccccc1` (tested in a mixture with another compound), the activity, negative = inhibition is 41.3% [at 11.4 µM] (inactive). `Cc1ccc(C2(c3ccc(C)c(O)c3C)CCN(C)CC2)c(C)c1O`: the activity, negative = inhibition is 2.67% [at 11.4 µM] (inactive). `C[C@H](CN(C)C)C(C#N)(c1ccccc1)c1ccccc1`: the activity, negative = inhibition is 31.1% [at 11.4 µM] (inactive). With `CN1CCN(c2ccc([N+](=O)[O-])c3[nH]o[n+](=O)c23)CC1`, the activity, negative = inhibition is -37.2% [at 11.4 µM] (inactive). Still for that read-out and setting: under `CC(C)[N+](C)(CCC(C(N)=O)(c1ccccc1)c1ccccc1)C(C)C` stands -4.45% [at 25.6 µM] (inactive). In the case of `Nc1nc(N)c(N=Nc2ccc([As](=O)(O)O)cc2)c(=O)[nH]1`, the activity, negative = inhibition was 19% [at 11.4 µM] (inactive). As for `CCOP(=O)(OCC)c1nc(/C=C/c2ccccc2)oc1NCc1ccccc1`, the half-maximal activity concentration (AC50) was 2240 nM (active). As to `C[N+]1(C)CCO[C@](O)(c2ccc(-c3ccc([C@]4(O)C[N+](C)(C)CCO4)cc3)cc2)C1`, the AC50 entry was “inactive”. `CCCN1CCC[C@@H]2Cc3[nH]ncc3C[C@H]21`: the AC50 entry is “inactive”.

With `CC(C)NC(=O)N1CCC2(CC1)CCN(C(=O)Oc1ccccc1)CC2`, the AC50 result was “inactive”. Take `C[C@]12N[C@@H](Cc3ccccc31)c1ccccc12`: the AC50 result was “inactive”. The same measure, in the same setting: under `CCOC(=O)c1c(NC(=O)C(c2ccccc2)c2ccccc2)sc2c1C1CCN2CC1` stands 3550 nM (active); under `CC(N)Cc1ccccc1Sc1ccc(O)cc1` (stereo unspecified), 15800 nM (active). As to `CCSCC[C@H](N)C(=O)O`, the activity, negative = inhibition was -18% [at 11.4 µM] (inactive). Consider `O=C1CCCN1CC#CCN1CCCC1`, for which the AC50 entry was “inactive and 158 nM (active)”. `CC1=C(CC[C@H](C)CO)O[C@@H]2C[C@@H]3[C@H]4CC[C@H]5C[C@@H](O)CC[C@]5(C)[C@@H]4CC(=O)[C@@]3(C)[C@@H]12`: the activity, negative = inhibition is -3.33% [at 11.4 µM] (inactive). In the case of `CC(C)CCC1(CCN)C(=O)NC(=O)NC1=O`, the activity, negative = inhibition was 5.97% [at 11.4 µM] (inactive). On to `O=C(CN1CCCCC1)Nc1ccc(Br)cc1C(=O)c1ccccc1Cl`, for which the concentration at half-maximal activity (AC50) was 7940 nM (active). Same read-out and setting: to `CC(O)(CS(=O)(=O)c1cccc(C(F)(F)F)c1)C(=O)Nc1cccc(C(F)(F)F)c1` (stereo unspecified) belongs 2510 nM (active); to `CN(C(=O)Cc1ccc(Cl)c(Cl)c1)[C@@H](CN1CCCC1)c1cccc(OCC(=O)O)c1`, “inactive”. As to `CC(=O)c1ccc2c(c1)N(CCCN(C)C)c1ccccc1S2`, the activity, negative = inhibition was -0.627% [at 25.6 µM] (inactive). Turning to `CC(=O)N1CCC2(CC1)CC(=O)c1cc(OCC(=O)N3CCN(C)CC3)ccc1O2`, the AC50 result was “inactive”. Same read-out and setting: to `CC(NCc1ccc(Cl)cc1)C(O)c1ccccc1` (stereo unspecified) belongs 355 nM (active); to `Cn1c(=O)c2[nH]cnc2n(C)c1=O`, “inactive”; to `C[C@H](N)Cc1c[nH]c2ccc(OCc3cccs3)cc12`, “inactive”. Turning to `Cc1nnc2ccc(-c3cccc(C(F)(F)F)c3)nn12`, the AC50 result is “inactive”. Same read-out and setting: to `O=NN(Cc1ccc(Cl)cc1)[C@@H](C(=O)O)c1ccccc1` belongs 398 nM (active); to `NC1=Nc2ccccc2Oc2ccccc21`, “inactive”; to `NC(N)=Nc1ccc2[nH]c3c(c2c1)C[C@]1(O)[C@@H]2Cc4ccc(O)c5c4[C@]1(CCN2CC1CC1)[C@@H]3O5`, “inactive”. Consider `Oc1ccc2c3c1O[C@@H]1c4[nH]c5c(c4C[C@@]4(O)[C@@H](C2)N(CC2CC2)CC[C@]314)C[C@]1(O)[C@@H]2Cc3ccc(O)c4c3[C@@]1(CCN2CC1CC1)[C@H]5O4`, for which the AC50 result is “inactive”. Still for that read-out and setting: to `O=C(Nc1ccc(C(F)(F)F)cc1)c1cccn(Cc2ccc3c(c2)OC(F)(F)O3)c1=O` belongs 3160 nM (active).

Regarding `CC1(C)CCC(C)(C)c2c1ccc(O)c2Cc1c(O)ccc2c1C(C)(C)CCC2(C)C`, the activity, negative = inhibition was -38.9% [at 11.4 µM] (inactive). Turning to `COc1ccc2[nH]cc(CCN(C)C)c2c1`, the AC50 result is “inactive”. For `COc1cc2c3cc1Oc1c(O)c(OC)cc4c1[C@@H](Cc1ccc(cc1)Oc1cc(ccc1O)C[C@H]3N(C)CC2)N(C)CC4`, the activity, negative = inhibition is -11% [at 11.4 µM] (inactive).
